Shown is part of a subset that was picked to be rich in hits.
PD-1 reversal: activators reversing PD-1 mediated T-cell inhibition, primary screen, luminescence, primary human CD4 T cells, PD-L1 beads | activation, % (test concentration not listed) | CellTiter-Glo 96 h | 29,000 tested, under 10 active; call rule not given here
STK33 kin inh: STK33 kinase inhibitors, primary screen, biochemical, luminescence, ADP-Glo, MBP substrate. inhibition, % at 12.5 µM. Serine/threonine-protein kinase 33 (Homo sapiens), Q9BYT3. actives 0.44% (n = 27,000); in the data active means inhibition above about 20%
Target sequence (Q9BYT3 whole entry, looked up): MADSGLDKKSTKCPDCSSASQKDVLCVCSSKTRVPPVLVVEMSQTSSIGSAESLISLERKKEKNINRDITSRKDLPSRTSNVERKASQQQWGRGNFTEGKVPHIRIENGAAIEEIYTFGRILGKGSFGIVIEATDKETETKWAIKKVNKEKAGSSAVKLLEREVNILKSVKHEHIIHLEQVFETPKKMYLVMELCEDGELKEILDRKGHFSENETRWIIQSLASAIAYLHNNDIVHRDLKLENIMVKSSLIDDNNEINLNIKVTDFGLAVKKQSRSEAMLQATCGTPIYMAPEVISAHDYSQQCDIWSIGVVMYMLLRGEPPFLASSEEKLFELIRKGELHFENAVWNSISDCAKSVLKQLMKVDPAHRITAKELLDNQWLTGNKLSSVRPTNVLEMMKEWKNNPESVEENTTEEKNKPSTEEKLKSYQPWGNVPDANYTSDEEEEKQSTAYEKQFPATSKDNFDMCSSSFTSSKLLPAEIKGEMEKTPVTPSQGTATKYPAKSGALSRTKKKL
NOMO-1 viab: NOMO-1 AML cell viability reduction, primary screen, STK33 inhibitor project, CellTiter-Glo luminescence. NOMO-1 AML viability, 72 h. inhibition, % (no concentration beside the values). actives 7.5% (n = 37,000). AID 2330, 2010; in the data active means inhibition above about 80%
Hits are given with their value; – = inactive; · = not tested or not shown.

SMILES | PD-1 reversal | STK33 kin inh | NOMO-1 viab
Cc1ccc(Cl)cc1NC(=O)C(C)n1nc(C)c([N+](=O)[O-])c1C (centres undefined) | · | – | –
C[C@@H]1CN([C@H](C)CO)C(=O)Cc2cc(NC(=O)c3ccncc3)ccc2O[C@H]1CN(C)Cc1ccc(C(=O)Nc2ccccc2N)cc1 | – | · | –
C[C@@H]1CN([C@H](C)CO)C(=O)Cc2cc(NC(=O)Nc3ccc(C(F)(F)F)cc3)ccc2O[C@H]1CN(C)Cc1ccc(C(=O)O)cc1 | – | – | –
C[C@@H]1CN([C@@H](C)CO)C(=O)c2cccc(NC(=O)NC3CCCCC3)c2O[C@H]1CN(C)CC1CCCCC1 | – | · | 102
COc1ccc(NC(=O)Nc2ccc3c(c2)CC(=O)N([C@@H](C)CO)C[C@H](C)[C@H](CN(C)Cc2ccc(Cl)c(Cl)c2)O3)cc1 | – | – | 113
C[C@H]1CN([C@@H](C)CO)C(=O)c2cc(NC(=O)Nc3ccc4c(c3)OCO4)ccc2O[C@H]1CN(C)Cc1ccc2c(c1)OCO2 | – | · | 93
O=C(NCCCN1CCOCC1)c1cccc([N+](=O)[O-])c1 | · | – | –
C[C@H](CO)N1C[C@H](C)[C@H](CN(C)Cc2ccc(Cl)c(Cl)c2)Oc2ccc(NC(=O)Nc3ccc(F)cc3)cc2C1=O | – | – | –
O/N=C(\Cn1cncn1)c1ccc(Cl)cc1Cl | – | · | –
C[C@H](CO)N1C[C@H](C)[C@@H](CN(C)Cc2ccc(C(F)(F)F)cc2)Oc2ccc(NS(=O)(=O)c3ccc(F)cc3)cc2C1=O | – | – | –
C[C@@H]1CN([C@@H](C)CO)C(=O)c2cccc(NS(=O)(=O)c3ccc(F)cc3)c2O[C@@H]1CN(C)Cc1ccc(-c2ccccc2)cc1 | – | · | 84
Cc1cc2c(=O)n(Cc3ccco3)c(SCC(=O)N3CCc4ccccc43)nc2s1 | – | – | –
CCOC(=O)CSc1ncnc2c1sc1nc3c(cc12)COC(C)(C)C3 | – | – | –
COc1ccc(CN(C)C[C@H]2Oc3ccc(NC(=O)Nc4ccc(C(F)(F)F)cc4)cc3CC(=O)N([C@@H](C)CO)C[C@H]2C)cc1 | · | – | 124.0
C[C@H]1CN([C@@H](C)CO)C(=O)Cc2cc(NC(=O)Nc3ccccc3)ccc2O[C@H]1CN(C)Cc1ccc(Oc2ccccc2)cc1 | – | – | –
O=C(/C=C/c1ccc(Cl)cc1)Nc1cccc(Cl)c1 | – | · | 120
O=C(NCCNc1ccc(C(F)(F)F)cc1[N+](=O)[O-])c1cccc(Br)c1 | – | – | –
C[C@H](CO)N1C[C@H](C)[C@H](CN(C)Cc2ccc(C(=O)Nc3ccccc3N)cc2)Oc2ccc(NC(=O)Nc3ccc(F)cc3)cc2CC1=O | – | · | 126.7
COc1ccc(NC(=O)Nc2ccc3c(c2)CC(=O)N([C@H](C)CO)C[C@@H](C)[C@H](CN(C)Cc2ccc(C(F)(F)F)cc2)O3)cc1 | · | – | 112.7
CC1=NNC(=O)C1Oc1ccc(Cl)cc1Cl (centres undefined) | – | – | –
C[C@@H]1CN([C@H](C)CO)C(=O)Cc2cc(NC(=O)CCCCCC(=O)Nc3ccccc3N)ccc2O[C@H]1CN(C)CC1CCCCC1 | – | · | 120.4
COc1cccc(NC(=O)CC2OCCN(Cc3ccccc3)C2=O)c1 (centres undefined) | · | – | ·
O=C(CCCn1cc([N+](=O)[O-])cn1)Nc1cccc(C(F)(F)F)c1 | · | – | –
CC(C)NC(=O)Nc1ccc2c(c1)CC(=O)N([C@@H](C)CO)C[C@H](C)[C@@H](CN(C)Cc1ccc(C(=O)Nc3ccccc3N)cc1)O2 | – | · | –
COc1cccc(NC(=O)CCc2nc(-c3ccc(C)cc3)no2)c1 | – | – | –
SMILES | PD-1 reversal | STK33 kin inh | NOMO-1 viab
Cc1nc(SCC(=O)O)c2c3c(sc2n1)CCCC3 | – | · | –
C[C@@H]1CN([C@@H](C)CO)C(=O)Cc2cc(NC(=O)Nc3ccc4c(c3)OCO4)ccc2O[C@@H]1CN(C)Cc1ccc(C(=O)Nc2ccccc2N)cc1 | – | · | 101.1
Cc1ccc(NC(=O)CC2Sc3ccc(C(F)(F)F)cc3NC2=O)c([N+](=O)[O-])c1 (centres undefined) | – | – | –
O=C(CSCc1c(Cl)cccc1Cl)Nc1cccnc1 | – | – | –
C[C@@H]1CN([C@H](C)CO)C(=O)c2cccc(NC(=O)Nc3ccc(C(F)(F)F)cc3)c2O[C@@H]1CN(C)Cc1ccncc1 | – | · | –
Cc1cccc(N(CC(=O)Nc2ccccc2-c2ccccc2)S(C)(=O)=O)c1C | – | – | –
Cc1ccc(S(=O)(=O)N(C)C[C@H]2Oc3c(NC(=O)Nc4ccc(F)cc4)cccc3C(=O)N([C@@H](C)CO)C[C@H]2C)cc1 | – | · | 98
C[C@H]1CN([C@@H](C)CO)C(=O)c2cc(NC(=O)Nc3ccc(F)cc3)ccc2O[C@@H]1CN(C)Cc1ccc(Cl)c(Cl)c1 | – | · | –
O=C(O)COc1ccc2occ(C(=O)c3ccccc3)c2c1 | – | – | –

Bioassay records from PubChem.
